Active and inactive are the calls of the source. How the source made its calls: active means hit-call score of the fitted dose curve at least 0.9, where 1 is the maximum; inactive means score below 0.9.
Key:
[1] = target: Transcription factor E2F1 (Homo sapiens) (UniProt Q01094); assay: ATG_E2F_CIS: Attagene CIS-FACTORIAL HepG2 Assay for human E2F Transcription Factor 1 (AID 2282935); conditions: HepG2 Attagene cis-reporter, E2F reporter RNA transcripts; actives raise or lower the signal
Summary of the method: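 First, HepG2 cells were transfected with reporter transcription units. Next, they were dosed for 24 h. Then RNA was isolated, converted to cDNA, PCR-amplified, FAM-labeled, HpaI-digested and analyzed by capillary electrophoresis.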

[2] = ATG_E_Box_CIS: Attagene CIS-FACTORIAL HepG2 Assay for human Enhancer Box (E-box) (AID 2282936); conditions: HepG2 E-box cis-reporter transcription, actives raise or lower the signal
Summary of the method: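 Endogenous transcription factor activity was sensed in human HepG2 liver cells through transfected cis-promoter reporter units. After 24 h of dosing, total RNA was reverse-transcribed and reporter cDNA resolved by capillary electrophoresis.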

[3] = ATG_M_61_CIS: Attagene CIS-FACTORIAL HepG2 Assay for M61 Transcription Factor (Internal Marker) (AID 2282937); conditions: HepG2 Attagene CIS-FACTORIAL M61 internal marker reporter; actives raise or lower the signal
Summary of the method: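 Endogenous transcription factor activity in HepG2 is read through transiently transfected cis-element reporter units. After 24 h dosing, RNA undergoes reverse transcription, PCR and primer extension with 6-FAM before capillary electrophoresis; DMSO-referenced bidirectional fit.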

[4] = ATG_EGR_CIS: Attagene CIS-FACTORIAL HepG2 Assay for human Early Growth Response 1 (EGR1) (AID 2282938); conditions: HepG2 Attagene CIS-FACTORIAL EGR reporter mRNA; actives raise or lower the signal
Summary of the method: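 Activity is taken as induction or loss of reporter mRNA versus DMSO, fitted bidirectionally. Transcripts from cis-regulated reporter units in transiently transfected HepG2 were measured after 24 h by RT-PCR with capillary electrophoresis.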

[5] = ATG_M_19_CIS: Attagene CIS-FACTORIAL HepG2 Assay for M19 Transcription Factor (Internal Marker) (AID 2282939); conditions: HepG2 Attagene CIS-FACTORIAL M19 internal marker reporter; actives raise or lower the signal
Summary of the method: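 Background-control endpoint from a multiplexed HepG2 reporter panel. Cells carrying cis-regulated reporter constructs are treated 24 h, then reporter transcripts are amplified, fluorescently labelled and sized by capillary electrophoresis. DMSO defines baseline.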

[6] = ATG_ERE_CIS: Attagene CIS-FACTORIAL HepG2 Assay for Estrogen Response Element (ERE) (AID 2282940); conditions: HepG2 ERE cis-reporter, Attagene RNA transcript; actives raise or lower the signal
Summary of the method: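 Cells used were human hepatoma HepG2, transfected with multiple reporter transcription units under cis-regulatory promoters. Reporter mRNA, read 24 h post-dosing via fluorescent RT-PCR products on capillary electrophoresis, was fitted bidirectionally relative to DMSO.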

[7] = target: Hepatocyte nuclear factor 3-beta (Homo sapiens) (UniProt Q9Y261); assay: ATG_FoxA2_CIS: Attagene CIS-FACTORIAL HepG2 Assay for human Forkhead box A2 (FOXA2) (AID 2282942); conditions: HepG2 cis-reporter transcription factor activity, 24 h; actives raise or lower the signal
Summary of the method: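 Reporter transcript induction is measured by fluorescence after capillary electrophoresis of RT-PCR products from HepG2 cells exposed 24 h. Cis-regulated reporter units report endogenous factor activity; curves fitted both directions against DMSO.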

[8] = ATG_FoxO_CIS: Attagene CIS-FACTORIAL HepG2 Assay for human Forkhead box O (FoxO) (AID 2282943); conditions: HepG2 Attagene cis-reporter, FoxO element, mRNA; actives raise or lower the signal
Summary of the method: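 24 h chemical exposure, HepG2 with transient cis-MRTU transfection. RNA extraction, oligo(dT) RT, reporter-specific PCR, primer-extension labelling, HpaI digestion, CE fragment analysis; bidirectional fit, DMSO baseline.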

[9] = ATG_GATA_CIS: Attagene CIS-FACTORIAL HepG2 Assay for human GATA Binding Protein (AID 2282944); conditions: HepG2 GATA cis-element reporter, Attagene multiplex mRNA; actives raise or lower the signal
Summary of the method: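 Endogenous transcription factor activity was captured through cis-promoter-driven reporters in transfected HepG2 cells. After 24 h exposure, reporter transcripts were quantified by RT-PCR with fluorescent capillary electrophoresis, and responses fitted both directions against DMSO.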

[10] = ATG_GLI_CIS: Attagene CIS-FACTORIAL HepG2 Assay for human Zinc Finger Protein GLI1 (AID 2282945); conditions: HepG2, Attagene cis-factorial reporter mRNA, GLI element; actives raise or lower the signal
Summary of the method: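 HepG2 cells transiently transfected with cis-promoter multiplexed reporter units report endogenous transcription factor activity. After 24 h chemical exposure, reporter mRNA was quantified by RT-PCR, 6-FAM labelling, HpaI digestion and capillary electrophoresis, with bidirectional fitting against DMSO.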

[11] = target: Bile acid receptor (Homo sapiens) (UniProt Q96RI1); assay: ATG_IR1_CIS: Attagene CIS-FACTORIAL HepG2 Assay for human Nuclear Receptor Subfamily 1 Group H Member 4 (NR1H4), IR1 submotif (AID 2282946); conditions: IR1 reporter transcription, actives raise or lower the signal
Summary of the method: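 Readout: reporter transcript levels by RT-PCR with fluorescent capillary electrophoresis, from HepG2 cells transiently transfected with multiplexed cis-regulated reporters and dosed 24 h. Gain- or loss-of-signal fitted versus DMSO negative control.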

[12] = ATG_GRE_CIS: Attagene CIS-FACTORIAL HepG2 Assay for human Glucocorticoid Response Elements (GRE) (AID 2282947); conditions: HepG2 GRE cis-reporter, Attagene multiplex mRNA; actives raise or lower the signal
Summary of the method: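 Cells (HepG2) bearing transfected cis-promoter reporter transcription units were treated with chemical for 24 hours. Reporter mRNA was measured via RT-PCR with capillary electrophoresis, and activity was fitted in both directions relative to DMSO.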

[13] = ATG_ISRE_CIS: Attagene CIS-FACTORIAL HepG2 Assay for human Interferon Regulatory Factor 1 (IRF1) binding to an Interferon-Stimulated Response Element (ISRE) (AID 2282948); conditions: HepG2 ISRE cis-reporter (Attagene), mRNA transcription readout; actives raise or lower the signal
Summary of the method: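 Multiplexed mRNA reporter readout in human liver HepG2 cells: cis-element-driven reporters transfected, compound added for 24 h, transcripts amplified, fluorescently labelled and sized by capillary electrophoresis; curve fitting bidirectional against DMSO.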

[14] = ATG_M_32_CIS: Attagene CIS-FACTORIAL HepG2 Assay for M32 Transcription Factor (Internal Marker) (AID 2282949); conditions: HepG2 Attagene cis-factorial M32 reporter, mRNA; actives raise or lower the signal;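 further: background control marker of the multiplexed CIS panel rather than a real target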
Summary of the method: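 HepG2 transfectants (cis-regulated reporter transcription units) dosed 24 h. Reporter mRNA by RT-PCR plus CE, analysed as gain or loss relative to DMSO.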

[15] = ATG_M_06_CIS: Attagene CIS-FACTORIAL HepG2 Assay for M06 Transcription Factor (Internal Marker) (AID 2282950); conditions: HepG2 Attagene CIS-FACTORIAL M06 internal marker reporter; actives raise or lower the signal
Summary of the method: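 Steps: transfect HepG2 with multiplexed cis-element reporter constructs; dose chemical 24 h; extract RNA with DNase treatment; reverse-transcribe, PCR-amplify, 6-FAM label, HpaI digest; separate fragments by capillary electrophoresis. Activity fitted both directions versus DMSO.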

[16] = target: Hypoxia-inducible factor 1-alpha (Homo sapiens) (UniProt Q16665); assay: ATG_HIF1a_CIS: Attagene CIS-FACTORIAL HepG2 Assay for human Hypoxia Inducible Factor 1 (HIF1A) (AID 2282951); conditions: HepG2 Attagene cis-factorial HIF1a reporter transcription; actives raise or lower the signal
Summary of the method: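 Fluorescence intensity of capillary-separated, 6-FAM-labelled reporter amplicons gives mRNA induction in HepG2 cells carrying transfected cis-promoter reporter units; cells exposed 24 h, responses fitted up or down from DMSO.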

[17] = target: Hepatocyte nuclear factor 6 (Homo sapiens) (UniProt Q9UBC0); assay: ATG_HNF6_CIS: Attagene CIS-FACTORIAL HepG2 Assay for human Hepatocyte Nuclear Factor 6 (HNF6) (AID 2282952); conditions: HepG2 Attagene cis-factorial HNF6 reporter transcription; actives raise or lower the signal
Summary of the method: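 Using cis-element reporters in HepG2 liver cells, the assay tracks endogenous factor-driven transcription 24 h post-dosing. Signal comes from 6-FAM-labelled, HpaI-digested RT-PCR fragments, with gain or loss scored against DMSO.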

[18] = target: Heat shock factor protein 1 (Homo sapiens) (UniProt Q00613); assay: ATG_HSE_CIS: Attagene CIS-FACTORIAL HepG2 Assay for human Heat Shock Transcription Factor 1 (HSE) (AID 2282953); conditions: HepG2 HSE cis-reporter, Attagene RNA transcription; actives raise or lower the signal
Summary of the method: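 Cells were transfected with cis-element-driven reporter constructs, dosed for 24 h, then total RNA was reverse-transcribed and reporter cDNA amplified, FAM-labelled and digested with HpaI. Fragments were resolved by capillary electrophoresis; gain or loss was fitted against DMSO.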

[19] = ATG_MRE_CIS: Attagene CIS-FACTORIAL HepG2 Assay for human Metal Responsive Element (MRE) (AID 2282954); conditions: HepG2 MRE cis-reporter transcription, Attagene multiplex; actives raise or lower the signal
Summary of the method: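 Cells were transfected with cis-promoter reporter transcription units, then dosed for 24 h. RNA was reverse-transcribed, amplified, fluorescently labelled and resolved by capillary electrophoresis, and activity was fitted in both directions relative to DMSO.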

Measured: outcome

Hepatocyte nuclear factor 6 (Homo sapiens), sequence (Q9UBC0 whole entry, looked up, the tested form may be a part): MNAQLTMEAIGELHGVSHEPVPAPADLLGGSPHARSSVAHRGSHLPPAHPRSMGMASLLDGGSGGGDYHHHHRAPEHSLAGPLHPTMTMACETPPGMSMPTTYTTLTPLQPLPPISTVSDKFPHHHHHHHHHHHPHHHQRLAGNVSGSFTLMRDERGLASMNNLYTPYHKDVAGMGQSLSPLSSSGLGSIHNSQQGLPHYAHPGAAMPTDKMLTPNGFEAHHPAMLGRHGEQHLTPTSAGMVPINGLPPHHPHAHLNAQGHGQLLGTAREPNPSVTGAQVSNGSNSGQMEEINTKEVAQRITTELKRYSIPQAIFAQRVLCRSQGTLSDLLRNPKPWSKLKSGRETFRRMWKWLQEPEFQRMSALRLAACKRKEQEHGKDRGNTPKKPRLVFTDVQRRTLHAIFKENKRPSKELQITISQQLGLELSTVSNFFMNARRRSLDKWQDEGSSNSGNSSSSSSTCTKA
Transcription factor E2F1 (Homo sapiens), sequence (Q01094 whole entry, looked up): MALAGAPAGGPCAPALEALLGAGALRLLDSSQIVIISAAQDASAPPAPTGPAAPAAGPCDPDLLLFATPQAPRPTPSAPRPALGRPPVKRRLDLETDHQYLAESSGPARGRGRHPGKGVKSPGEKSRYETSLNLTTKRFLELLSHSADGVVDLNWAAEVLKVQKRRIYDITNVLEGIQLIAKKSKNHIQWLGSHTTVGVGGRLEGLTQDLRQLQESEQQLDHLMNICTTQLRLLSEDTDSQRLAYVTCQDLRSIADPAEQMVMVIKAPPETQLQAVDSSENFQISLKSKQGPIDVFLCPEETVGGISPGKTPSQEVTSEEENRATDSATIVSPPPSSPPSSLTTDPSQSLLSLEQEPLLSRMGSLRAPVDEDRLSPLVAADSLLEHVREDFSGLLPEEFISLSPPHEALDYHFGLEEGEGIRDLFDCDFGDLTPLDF
Bile acid receptor (Homo sapiens), sequence (Q96RI1 whole entry, looked up): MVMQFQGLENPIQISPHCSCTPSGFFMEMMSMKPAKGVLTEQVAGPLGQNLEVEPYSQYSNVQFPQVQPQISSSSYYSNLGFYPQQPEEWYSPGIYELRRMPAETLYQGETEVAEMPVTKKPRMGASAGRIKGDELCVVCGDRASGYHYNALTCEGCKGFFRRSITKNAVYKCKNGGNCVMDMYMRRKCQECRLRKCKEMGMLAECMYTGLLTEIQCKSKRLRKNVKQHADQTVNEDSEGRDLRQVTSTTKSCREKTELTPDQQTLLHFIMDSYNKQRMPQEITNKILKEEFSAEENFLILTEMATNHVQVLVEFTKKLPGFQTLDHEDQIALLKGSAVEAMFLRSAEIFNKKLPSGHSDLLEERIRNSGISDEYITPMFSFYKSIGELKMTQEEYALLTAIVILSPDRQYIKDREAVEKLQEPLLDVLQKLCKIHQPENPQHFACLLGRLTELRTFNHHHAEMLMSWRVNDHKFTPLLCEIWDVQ
Hepatocyte nuclear factor 3-beta (Homo sapiens), sequence (Q9Y261 whole entry, looked up): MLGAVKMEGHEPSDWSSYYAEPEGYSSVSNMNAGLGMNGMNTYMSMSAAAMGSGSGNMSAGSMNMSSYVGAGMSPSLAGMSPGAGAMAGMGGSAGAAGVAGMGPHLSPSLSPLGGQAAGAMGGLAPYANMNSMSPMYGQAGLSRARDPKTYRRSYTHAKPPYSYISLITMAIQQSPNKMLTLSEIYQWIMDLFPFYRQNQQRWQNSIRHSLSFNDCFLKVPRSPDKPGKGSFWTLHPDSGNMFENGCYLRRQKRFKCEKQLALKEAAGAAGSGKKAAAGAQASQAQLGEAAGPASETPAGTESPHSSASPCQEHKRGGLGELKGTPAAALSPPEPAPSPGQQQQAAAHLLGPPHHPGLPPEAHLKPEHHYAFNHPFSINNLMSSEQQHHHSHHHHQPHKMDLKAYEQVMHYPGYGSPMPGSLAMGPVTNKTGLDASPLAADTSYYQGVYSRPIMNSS
Heat shock factor protein 1 (Homo sapiens), sequence (Q00613 whole entry, looked up, the tested form may be a part): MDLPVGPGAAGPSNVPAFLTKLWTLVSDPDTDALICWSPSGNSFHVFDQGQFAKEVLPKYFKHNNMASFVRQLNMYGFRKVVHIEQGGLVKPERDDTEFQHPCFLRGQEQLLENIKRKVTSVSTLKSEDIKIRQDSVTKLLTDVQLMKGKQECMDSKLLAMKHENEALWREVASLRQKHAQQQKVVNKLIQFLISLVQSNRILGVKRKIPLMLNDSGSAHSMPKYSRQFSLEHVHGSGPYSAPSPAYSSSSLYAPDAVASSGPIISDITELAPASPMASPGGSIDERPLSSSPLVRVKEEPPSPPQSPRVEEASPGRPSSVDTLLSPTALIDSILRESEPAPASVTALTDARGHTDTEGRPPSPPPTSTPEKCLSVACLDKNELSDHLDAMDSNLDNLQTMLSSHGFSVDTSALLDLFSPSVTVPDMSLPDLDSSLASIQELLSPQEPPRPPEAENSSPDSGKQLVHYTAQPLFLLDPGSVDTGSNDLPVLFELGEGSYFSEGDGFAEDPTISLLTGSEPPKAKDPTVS
Hypoxia-inducible factor 1-alpha (Homo sapiens), sequence (Q16665 whole entry, looked up): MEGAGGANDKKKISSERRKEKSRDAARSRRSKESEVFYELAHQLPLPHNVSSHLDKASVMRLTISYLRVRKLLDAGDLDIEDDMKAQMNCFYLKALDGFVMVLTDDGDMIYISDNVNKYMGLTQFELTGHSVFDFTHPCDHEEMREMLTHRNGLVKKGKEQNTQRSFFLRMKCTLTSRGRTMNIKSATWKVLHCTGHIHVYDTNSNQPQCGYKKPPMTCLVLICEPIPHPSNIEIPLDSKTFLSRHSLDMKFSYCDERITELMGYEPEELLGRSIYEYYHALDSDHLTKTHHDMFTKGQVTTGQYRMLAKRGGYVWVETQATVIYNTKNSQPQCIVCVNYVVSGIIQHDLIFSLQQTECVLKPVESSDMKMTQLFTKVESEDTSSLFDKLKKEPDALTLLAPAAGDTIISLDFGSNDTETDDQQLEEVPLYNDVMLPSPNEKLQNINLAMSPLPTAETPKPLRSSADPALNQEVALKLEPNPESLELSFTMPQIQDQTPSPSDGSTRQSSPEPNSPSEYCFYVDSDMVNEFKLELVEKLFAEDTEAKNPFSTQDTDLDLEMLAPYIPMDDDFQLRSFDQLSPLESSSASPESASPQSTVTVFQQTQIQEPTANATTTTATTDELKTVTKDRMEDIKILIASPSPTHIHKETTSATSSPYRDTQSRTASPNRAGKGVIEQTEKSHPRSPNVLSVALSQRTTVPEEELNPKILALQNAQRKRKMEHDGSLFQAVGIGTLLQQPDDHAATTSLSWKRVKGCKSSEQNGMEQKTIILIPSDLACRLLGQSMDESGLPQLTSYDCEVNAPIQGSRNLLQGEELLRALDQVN

CCCCCCCCCCCCC[N+](C)(C)Cc1ccccc1
inactive: all assays above

C=C(C)C(=O)OCC(F)(F)C(F)(F)C(F)(F)C(F)F
inactive: all assays above

O=C1c2c(O)ccc(Nc3ccc(CCO)cc3)c2C(=O)c2c([N+](=O)[O-])ccc(O)c21
not listed: [16]
inactive: all other assays above
